For the test, the system named is PPARg:RXRa IVT, anti-PPARg (NR concentration 270 nM, RXRa partner concentration 90 nM). The experiment in a line: PBM binding z-score (relative to random genomic background probes); higher = stronger binding; sequences stand for … in GC…GCGATTGACAGCGTAGAATGAAGG
In outline: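 For binding z-scores, the reference was random background probes on custom Agilent 4×180K protein-binding microarrays. These arrays were incubated 1 h with ligand-free nuclear receptor dimers in PBS pH 7.4, 2% milk, 0.02% Triton X-100, 1 mM DTT, 0.2 mg/mL BSA and 0.4 mg/ml salmon testes DNA. Fluorescence was scanned after antibody detection of each partner (one per run) and regression-normalized.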
For the sequence CTACCAAGGTGGACAAGGTCGTTGATTACTATTC, the PBM binding z-score is 0.0174.

For AGAGTGAGGTTAAGATCAGGGAAACAGAATACAT, the PBM binding z-score came to 1.39.

Take CCAGACAGGTGAAAGGGAACTCAGTCTGGTACGC: the PBM binding z-score amounted to 1.02.

Sequence CGAACTAGGTCATGGACAGTGAATCTCCGCACGC gave a PBM binding z-score of 8.2.

The sequence CGACCTAGGTCATCCAGGACAGTGAATACATTGA displayed a PBM binding z-score of 3.89.

TAGCCTAGGTCATGCGGGCCACTATAGTGTCGGC gave a PBM binding z-score of 3.38.

Take ACTAGCAGGCCCAGTTTGGGTCACTCAAACAAAG: the PBM binding z-score was found to be 0.48.

TAGCCTAGGTCATTCAGGTGCCAGTATAGAAAGC showed a PBM binding z-score of 2.83.

As to ATCCCTAGGTAAAGATAGTTCAGTGAATGCAAAT, the PBM binding z-score was determined as 0.0928.

Sequence CAAACTAGGGCACCGGAAGGTCAAAGTCCGCATG gave a PBM binding z-score of 7.55.

As to CCCCGGAGGACAACAGGAGGTCAGAGCTGCCAGA, the PBM binding z-score came to 0.373.

Sequence CAAACTAGGTCAAGAGGGCAAAGTCCGCTTCCCG had a PBM binding z-score of 8.37.

Sequence ATCCAAAGGTCGACGAGGTGAGTATACACCGTTT displayed a PBM binding z-score of 2.51.

In turn, TATACAGGGTCAAACGCCAGAGTACGAATGTCGA displayed a PBM binding z-score of 4.64.

The sequence ACTAGCAGGCCAAGTCTGGGTCACTCAAACAAAG yielded a PBM binding z-score of 3.03.

The sequence GCAGACAGGTGAAACGCAGGTGACTCAGGGTGGC displayed a PBM binding z-score of 1.27.

Turning to ATCTGTAGGTAACCAAGTTCAGTGAATGCCGAAC, the PBM binding z-score came out at 2.55.

CTTACTGGGCCATTCAGAGGTCATTGATCATATG: the PBM binding z-score is 6.21.

ATACCAAGGTGATCGTGAGGTCGTTCATACTAAC registered a PBM binding z-score of 1.54.

Sequence TAGCCTAGGTCATTCAGTGGCCAGTATAGAAAGC gave a PBM binding z-score of 2.7.

AGTCAAAGTTCCCTAGGTAACGTAAGATTCAGCT displayed a PBM binding z-score of 0.612.

The sequence TCTTGTAGATCAAGCAGGTGAAGAAAGCCTGAGT returned a PBM binding z-score of 0.945.

For the origin of these results see the supplement of paper PMC6555819.
